Assay results published in article PMC12136788.
Changes are numbered by the printed parent chain. The full ranking holds about 5,800 sequences; the median of “enrichment r” is about 0.68, and the highest 2% start at about 11. The sample as a whole holds a higher share of the highest values than the screen did.

T1: UNK ZnF1-6 (called full-length) (human, UniProt Q9C0B0 30-357)
T1 sequence: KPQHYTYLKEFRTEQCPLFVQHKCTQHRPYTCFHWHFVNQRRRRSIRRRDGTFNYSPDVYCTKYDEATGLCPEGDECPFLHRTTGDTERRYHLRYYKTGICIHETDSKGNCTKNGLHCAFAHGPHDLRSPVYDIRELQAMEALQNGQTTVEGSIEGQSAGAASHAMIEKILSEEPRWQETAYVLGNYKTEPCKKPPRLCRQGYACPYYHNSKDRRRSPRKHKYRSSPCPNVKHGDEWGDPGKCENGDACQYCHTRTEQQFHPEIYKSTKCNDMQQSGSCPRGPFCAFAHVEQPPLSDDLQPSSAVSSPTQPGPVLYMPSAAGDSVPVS

B1: chr3:129431351:129431457:-|3pUTR|ENSG00000129071|unk|total|mutant (ssRNA)
RNA: GGGAGUUCUACAGUCCGACGAUCACUUCAAAAAAGCUUAAUUAAGUACAACCAACCACCUUUCCAGCCACCGAGAUUUUAAUCCGCCCAACCCGAAGCCCCGUGUGUGUGCUUUCUUAAUGUGUGUGCCAAUGGUGGAUCUUUCAACAGAGGAUUGAGCAUCA
B2: chr11:61873518:61873813:-|three_prime_utr|ENSG00000221968|control|control|control (ssRNA)
RNA: GGGAGUUCUACAGUCCGACGAUCCCCUCACAUGUGUAUUCAGCAGCCCUAUGGCCUUGGCUCUGGGCCUGAUGGGACAGGGGUAGAGGGAAGGUGAGCAUAGCACAUUUUCCUAGAGCGAGAAUUGGGGGAAAGCUGUUAUUUCAACAGAGGAUUGAGCAUCA
B3: chr1:225494445:225494546:-|3pUTR|ENSG00000154380|msi1|total|mutant (ssRNA)
RNA: GGGAGUUCUACAGUCCGACGAUCUUGGGUGUUCCCUCUUCUUAUUUUCUCUCUGCCCACCUUGACACAGUAACUUCCUCUUACCGUCAAGAUGAUGAUUAAGUGUUUAAUUUUUAUUCCAUUUUGUUCUGCAACACGUUCAGGCAACAGAGGAUUGAGCAUCA
B4: ENSG00000070961:be:win_5551|3pUTR|ENSG00000070961|bound_else_gene|NA|bound_elsewhere_windowed (ssRNA)
RNA: GGGAGUUCUACAGUCCGACGAUCAAUUGUACAUUUAUUCAUCAGGUAUUUAUAGUGAAUCAUACUGUAAAAAAGAGGUAGCAUGAUAUGCUGGAAAGCAUAUUAGACUAGGAGUCAAGACCUGGUUUCUAGUCUUGGUUUUGCCAACAGAGGAUUGAGCAUCA
B5: chr11:58422334:58423261:-|CDS|ENSG00000172365|control|control|control (ssRNA)
RNA: GGGAGUUCUACAGUCCGACGAUCACACACUAGUGAGGUGAUUCUGGUUUUUAUGUCAAGCUUUAAUAUCUUUUUUGUUCUUCUAGUUAUCUUUAUCUCCUACUUGUUCAUAUUCAUCACCAUCUUGAAGAUGCAUUCAGCUAACAACAGAGGAUUGAGCAUCA
B6: chr16:18805221:18805325:-|3pUTR|ENSG00000157106|unk|FALSE|bound_elsewhere (ssRNA)
RNA: GGGAGUUCUACAGUCCGACGAUCAAGAAUUCUAUGUUCUGAAAUGCACACUUUUAGAAUGUUUUUCUUUGAAAACAGGCUAAUAGUUUUUUCUUUUUUUGACAAAGUUUCAGCUCCUCUUUAAAGUUAUUGUGUCAUUUUUCUCAACAGAGGAUUGAGCAUCA
B7: chr12:64147824:64147925:+|3pUTR|ENSG00000196935|unk|FALSE|unique (ssRNA)
RNA: GGGAGUUCUACAGUCCGACGAUCCAUCUCUGUGGUGUCUUUGUUCCUUUCCUUUCAUUCAUCACUACUUUCUCCUUGACAGCUAGCUUGCAUUAAAUAAUGUGAAACUUUUACCUUUAAAAUAUUUUUUUAUCUCACUUUCAUCAACAGAGGAUUGAGCAUCA
B8: chr3:125228010:125228111:-|3pUTR|ENSG00000163848|msi1|FALSE|unique (ssRNA)
RNA: GGGAGUUCUACAGUCCGACGAUCAGUUCUCUUCAUAUUUCAUAACUACAUUUCAAUAAUUCUAAACUUUCUACAUUGAUUUUUAGAUACUUAUUUUUCAAGCUUGGUUUCUCAGCUGAUCAGAUGAAUUUAUUCAACUUCAAUCAACAGAGGAUUGAGCAUCA
B9: chr6:52791370:52791857:-|three_prime_utr|ENSG00000243955|control|control|control (ssRNA)
RNA: GGGAGUUCUACAGUCCGACGAUCGCUAAUGAACUCUUUCAAAUUAUAUGCUAAUUAAAUAAUACAACUCCUAUUCGCUGACUUAGUUAAAAUUGAUUUGUUUUCAUUAGGAUCUGAUGUGAAUUCAGAUUUCCAAUCUUCUCCCAACAGAGGAUUGAGCAUCA
B10: chr3:125228010:125228111:-|3pUTR|ENSG00000163848|msi1|total|mutant (ssRNA)
RNA: B8 RNA with U83C, A84C
B11: chr20:3933335:3933436:-|3pUTR|ENSG00000101236|msi1|total|mutant (ssRNA)
RNA: GGGAGUUCUACAGUCCGACGAUCUUACAACACCUGCUAUCAAAUCAUCUAAGCUGAAAACAUGAGAUGCGCUUGGAAAGGCCCCGUCAGAAGCCAUUUCCUCUUAUCAUUUCCCUCUCCUAUGCACCAGUAAGGCCCGUCCAGCAACAGAGGAUUGAGCAUCA
B12: chr7:103374401:103374592:-|CDS|ENSG00000170615|control|control|control (ssRNA)
RNA: GGGAGUUCUACAGUCCGACGAUCCCUGCCCUAUGGGAGCUGCUGUUCCACAGCAUUCAUGAUGCAGUUUUAGGCAGCCAACUUAGAGAGGCACUUGCUGAACAGGAAGCCUCGGCUCCCCCUUCCCAGGAGGACUUGGAGCCCCAACAGAGGAUUGAGCAUCA
B13: chr5:97028609:97028710:+|3pUTR|ENSG00000113441|msi1|FALSE|bound_elsewhere (ssRNA)
RNA: GGGAGUUCUACAGUCCGACGAUCUUGCAAAAGCCAAGGUAAAGCCAGGAUCGCUGCCAAGUUGUUUGCACUCUUUGGAGUUCUAGUUAGCUCAGGGCCUGACUGUAUUUUUCAUCCAUCUUUUCUGAAGUGUCUUUGGGCAGUCAACAGAGGAUUGAGCAUCA
B14: chr17:58090057:58090109:+|3pUTR|ENSG00000264364|msi1_unk|FALSE|overlapping (ssRNA)
RNA: GGGAGUUCUACAGUCCGACGAUCGGGUAGGAUUAGCUUGAAUCUUUUUUUUCUUUACAUUUUUCUCCUGUCUGCUCCCUGCUUAGCCCUCAGUUUCCUCAUUCCUCUGGAGUUCUCUUAGAGCAGCCCCUGUUGUUAGUUGGCCAACAGAGGAUUGAGCAUCA
B15: chr14:75134463:75134564:-|3pUTR|ENSG00000170348|msi1|FALSE|unique (ssRNA)
RNA: GGGAGUUCUACAGUCCGACGAUCCUGUUUGGACUAUGUUUUCUUUUCUUCUCCCACUUGCUCAGCAGCUUGGGCUUCCAUUCUAGUUCUUUUACCAAGAUUUUUGUGUGACCAUGUUGACUUCAUUUGGAUUGCCCUCUUUCACAACAGAGGAUUGAGCAUCA
B16: chr1:228494639:228494729:+|3pUTR|ENSG00000168159|msi1_unk|FALSE|overlapping (ssRNA)
RNA: GGGAGUUCUACAGUCCGACGAUCGCCAUCGUGUCUCAUCUUGCUGUUAUCUCUAGCUCUUUCCCUCCUCCCAUUUCCUUUAGUAGUUGAAUUUUGCAAAGCUUGUAGCAGUAGCUCAGUUGCCUGCAGCAUCCUUGUGUGUAGCAACAGAGGAUUGAGCAUCA
B17: chr16:87831719:87831834:-|3pUTR|ENSG00000103257|msi1_unk|total|mutant (ssRNA)
RNA: GGGAGUUCUACAGUCCGACGAUCCCUGCGUUUGGAGGCCCCUGGGCUCUCACCCAGUCCCCACCCGCCUGCAGAGAGGGAACCCGGGCACCCCUUGUUUCUGUUGUUCCCGUGAAUUUUUUUCGCUAUGGGAGGCAGCCGAGGCAACAGAGGAUUGAGCAUCA
B18: chr22:21921976:21922077:-|3pUTR|ENSG00000100034|msi1|FALSE|unique (ssRNA)
RNA: GGGAGUUCUACAGUCCGACGAUCGACUGCAGUGGGCUCGGAUAGGCCCAUUGAGGUUUUUAGAAAAGCAGGAUUUGUUUUGUUAGGGAGGCAUGAUUUUGGUGAGAUCUUUCUGGAAGAGUUUUCCGCCUCUUUGUGAUGCUGCAACAGAGGAUUGAGCAUCA
B19: chr11:134247321:134247422:+|3pUTR|ENSG00000151502|unk|FALSE|unique (ssRNA)
RNA: GGGAGUUCUACAGUCCGACGAUCCCUUUUCAGAGCAUGAGGUCAGGCUCUGUAUCCCUCCUUUUCCUAGCUGAUAUUCUAACUAGAAGCAUUUGUCAAUUCCUUUGCCUCCCAACUGACAACACACGUUCAUUUUCCAACCUUCAACAGAGGAUUGAGCAUCA
B20: chr1:88684422:88684524:+|5pUTR|ENSG00000065243|unk|total|mutant (ssRNA)
RNA: GGGAGUUCUACAGUCCGACGAUCUCGAUGAACCGGACGGAAUAAGCCGCGCCUCCAGCAGGGGCUGCGCCUCCAUGAAUCCCCCGUUGUUUUUUUUUUUUUCUUUCUCUCCCCUCUCCUCACCCCCACCCCGAGCCCCGUCCCCAACAGAGGAUUGAGCAUCA
B21: chr1:88684422:88684524:+|5pUTR|ENSG00000065243|unk|FALSE|unique (ssRNA)
RNA: B20 RNA with C83U, C84A
B22: chr1:180885099:180885158:+|3pUTR|ENSG00000143324|msi1_unk|FALSE|overlapping (ssRNA)
RNA: GGGAGUUCUACAGUCCGACGAUCAGCUGAAGCUAUGCCUUAUUAUGCAUCCACAUGUAUGGUCCCUGUAGCGUGACCUUUACUAGCUCUGAAUCAGAAGACAGAGCUAUUUCAGAGGCUCUGUGUGCCCUCACUAGAUAGUUUCAACAGAGGAUUGAGCAUCA
B23: chr11:64204363:64204470:+|3pUTR|ENSG00000168439|unk|FALSE|unique (ssRNA)
RNA: GGGAGUUCUACAGUCCGACGAUCGCCCUCGAGUUCCAUGUCUCUUUCCCCUGCCCCUAGUUGCUGUCUCGGCUGCUCUCCCAUAGUUGGUUUUUUUUUUAUUUGGGGCAGUGGGCAUGUUAUGGGGAGGGGAGGGGGUUCUUCCAACAGAGGAUUGAGCAUCA
B24: chr8:100258838:100258944:-|CDS|ENSG00000034677|unk|FALSE|unique (ssRNA)
RNA: GGGAGUUCUACAGUCCGACGAUCAGUGAAUUUGAGGCUCCAUCCCUCAGUGACAGUAUGCCUUCUGUAGCAGAUUCUCACUCUAGUCAUUUUUCUGAAUUUAGUUGUUCUGACCUAGAAAGCAUGAAAACUUCUUGUAGUCAUCAACAGAGGAUUGAGCAUCA

These binders were tested against T1, UNK ZnF1-6 (called full-length) (assay: nsRBNS (natural sequence RNA bind-n-seq); RBNS binding buffer (assumed for nsRBNS): 25 mM Tris pH 7.5, 150 mM KCl, 3 mM MgCl2, 0.01% Triton X-100, 500 ug/ml BSA, 20 U/ml SUPERase-In, 4 C; UNK is unkempt and MSI1 is Musashi-1; names of the RNAs are library labels; protein concentration not given here; high values mean tight binding).

Point of comparison: B17, binding signal 0.698 enrichment R. Against it:
- B1 — lower, 0.636 enrichment R
- B2 — higher, 1.12 enrichment R
- B3 — lower, 0.642 enrichment R
- B4 — lower, 0.3 enrichment R
- B5 — higher, 12.5 enrichment R
- B6 — higher, 0.773 enrichment R
- B7 — higher, 10.6 enrichment R
- B8 — higher, 3.33 enrichment R
- B9 — higher, 6.55 enrichment R
- B10 — higher, 15.6 enrichment R
- B11 — lower, 0.525 enrichment R
- B12 — higher, 0.733 enrichment R
- B13 — lower, 0.475 enrichment R
- B14 — higher, 4.34 enrichment R
- B15 — higher, 0.995 enrichment R
- B16 — higher, 14.7 enrichment R
- B18 — higher, 0.813 enrichment R
- B19 — higher, 2.72 enrichment R
- B20 — higher, 3.43 enrichment R
- B21 — higher, 39 enrichment R
- B22 — higher, 2.64 enrichment R
- B23 — higher, 20.5 enrichment R
- B24 — higher, 13.2 enrichment R
